Measurements taken from ChEMBL document CHEMBL3988442, “University of Dundee, Small-Polar-MMV Screening Library” (2021).
The whole screen tested about 85,000 compounds, of which about 440 (0.52%) showed an effect of 50% or more. Only a selection was taken, and strong results are over-represented in it overall.

Assay: In vitro enzyme assay to detect hydrolysis of chlorophenol red-beta-D-[…] directly proportional to the number of Toxoplasma stably expressing beta-galactosidase
Format: functional, organism-based, Toxoplasma gondii
Set-up: scale not given: in the data most compounds retested in dose-response had high values

| Structure (SMILES) | Percent Effect (50 µM) | Percent Effect (10 µM) |
| --- | --- | --- |
| CNC(=O)c1cccc(NCc2nc(C)cs2)n1 | -1.003% | – |
| Cc1noc(C)c1CCCNC(=O)Nc1ccc2c(c1)CC(=O)N2 | – | -25.73% |
| Cc1csc(CN2CCC3(CC2)COC(COc2ccccn2)C3)n1 (centres undefined) | – | -8.461% |
| COc1c(C)cnc(CN(C)C2CCCCC2)c1C | – | 62.27% |
| Cc1cc(C)n(CCC(=O)NCc2ccccn2)n1 | -3.878% | – |
| Cc1ncc(CN(C)CCO)c2cc(C(=O)c3ccc(Br)cc3)oc12.Cl | – | 15.47% |
| Cc1nn(C)cc1C(C)NC(=O)CNc1ccccc1 (centres undefined) | -0.7115% | – |
| NC(=O)c1ccc(OCC(=O)c2ccccc2F)cc1 | -5.248% | – |
| Cc1ccccc1-c1nnn(CC(O)CC(F)(F)F)n1 (centres undefined) | -8.034% | – |
| CC(C)[C@@H]1CN(C(=O)c2ccc(O)cn2)C[C@H]1N(C)C | -13.98% | – |
| CC(C)COC1CCN(S(=O)(=O)Cc2cccc(F)c2)CC1 | – | 8.24% |
| NC(=O)N1CCCCCC1C1CCNCC1 (centres undefined) | 99.53% | – |
| COC1CCN(C(=O)c2cccc(F)c2C)C1 (centres undefined) | 32.95% | – |
| NCc1ccnc(OCC2CC2)c1 | 3.263% | – |
| CNC(=O)CN1CCC(NC(=O)c2cccs2)CC1 | -6.649% | – |
| CN(C)S(=O)(=O)c1ccc(-c2nc(C#N)c(NC3CC3)o2)o1 | – | -1.829% |
| CCN(CC(C)C#N)C(=O)c1sccc1C (centres undefined) | 16.85% | – |
| CC[C@H](N)C(=O)N(C)CCOc1cccc(Cl)c1 | 33.07% | – |
| O=C(CN1CCn2ccnc2C1)NC1CCS(=O)(=O)C1 (centres undefined) | 6.953% | – |
| CCOc1ccc(NC(=O)NC2CCS(=O)(=O)C2)cc1 (centres undefined) | 3.188% | – |
| CN(Cc1noc(C2CC2)n1)C1CCN(Cc2ccc(F)c(F)c2)C1 (centres undefined) | – | 1.098% |
| Cc1cc(F)ccc1S(=O)(=O)N1C[C@H](C2CC2)[C@@H](N)C1 | 8.476% | – |
| COc1ccc(OCCc2sc(C3(O)CCCNCC3)nc2C)cc1.Cl (centres undefined) | – | 31.45% |
| CCN1CCN(S(=O)(=O)c2cnc(NC(C)=O)s2)CC1 | – | -3.243% |

| Structure (SMILES) | Percent Effect (50 µM) | Percent Effect (10 µM) |
| --- | --- | --- |
| CCn1nc(C)c2nc(C(C)C)nc(NCCCn3cccn3)c21 | – | 57.58% |
| CCOc1ccc(S(=O)(=O)N(C)Cc2cnn(CC)c2)cc1 | – | 22.15% |
| CCNC(=O)C1CN(C(=O)C(O)c2ccc(Br)cc2)C1 (centres undefined) | -1.346% | – |
| O=C1COc2ccc(NC(=O)c3ccccc3)cc2N1 | 3.882% | – |
| COc1ccccc1C1(CNc2snc(Cl)c2C#N)CCCC1 | – | 2.513% |
| NCc1cnn(-c2ccc(F)cc2)c1 | 4.484% | – |
| CSCC(CCO)NC(=O)c1coc2ccccc12 (centres undefined) | -6.179% | – |
| COCCCNC(=O)Nc1cnn(C)c1 | 3.712% | – |
| COc1ccnc(N2CCC(F)(CO)C2)n1 (centres undefined) | 3.064% | – |
| CCn1cc(S(=O)(=O)NCC2CCN(C3CC3)C2)cn1 (centres undefined) | 3.955% | – |
| COCCN(C)Cc1ccnc(N)c1 | -7.11% | – |
| O=C(CCC1CCCCC1)NCc1c[nH]nn1 | 1.133% | – |
| Cn1nccc1NC(=O)N1CCOCC1C1CC1 (centres undefined) | -2.135% | – |
| N#CC1(NC(=O)C(O)Cc2ccccc2Cl)CCC1 (centres undefined) | -6.44% | – |
| COc1c(CNC2CCOc3c(Cl)cccc32)c(C)nn1C.Cl (centres undefined) | – | -5.172% |
| CC(C)CC(=O)N1CC[C@H]2N(C)CC[C@@]2(C(=O)Nc2ccccc2)CC1.O=C(O)C(F)(F)F | – | 95.11% |
| O=C(O)C(F)(F)F.O=C([C@@H]1CCO[C@@H]2CCN(Cc3ccc(F)cc3)C[C@H]21)N1CCCCO1 | – | 73.44% |
| Cc1nc(C2(O)CCCNCC2)sc1CCOc1ccccc1.Cl (centres undefined) | – | -8.75% |
| Cc1ccc(C(=O)NCC(C)(C)N(C)C)cn1 | -0.683% | – |
| O=C1CCc2ccccc2N1Cc1ncccn1 | 0.3291% | – |
| Cc1ccc(C(=O)N2C[C@@H](CO)[C@H](N(C)C)C2)cc1 | 0.785% | – |
| CCCc1nc2c(c(C)c(C)n2Cc2cccnc2)c(N)c1CC | – | 33.67% |
| CC(CCO)CNS(=O)(=O)c1ccccc1F (centres undefined) | 13.76% | – |
| Cc1c(S(=O)(=O)N2CCOCC2)cc2c(C)cc(=O)n3c2c1CCC3 | – | 70.37% |

| Structure (SMILES) | Percent Effect (50 µM) | Percent Effect (10 µM) |
| --- | --- | --- |
| COc1ccc(CNC(=O)C2=NN(c3ccc(C)cc3)C(=O)CN2)cc1 | – | -0.9855% |
| N#Cc1ccc(CN2CCCC2=O)cc1 | 8.336% | – |
| Cc1noc(C)c1CNC(=O)c1csc(S(N)(=O)=O)c1 | -3.715% | – |
| COc1ccc2c(c1)CCCC2N (centres undefined) | 9.435% | – |
| CC(C)c1nccc(C2(c3ccccc3Cl)CCNCC2)n1 | – | 24.49% |
| Cc1nnsc1CN(C)C(=O)c1ccccc1 | 22.64% | – |
| CCN1CCN(CC(=O)Nc2ccc(OC)cc2)CC1 | 6.454% | – |
| CC1(c2ccncc2)NC(=O)c2ccccc2N1 (centres undefined) | 11.28% | – |
| c1ccc(Nc2nccs2)nc1 | -28.74% | – |
| CCCc1nc(Nc2cccc(C(N)=O)c2)c2c(n1)c(C)nn2CC | – | 20.54% |
| CCn1c(NCc2ccco2)nc2c(C)nn(C)c2c1=O | – | 8.368% |
| Cc1cc(C)n(-c2cncc(NCCNC(=O)C3CCCC3)n2)n1 | – | -17.81% |
| Cc1cc(=O)cc(C(=O)NCCC(C)n2ccnc2)o1 (centres undefined) | 85.97% | – |
| Nc1cccnc1NCc1cccnc1 | 56.86% | – |
| Cc1cc(C(=O)N(C)Cc2cccs2)nc(N2CCOCC2)n1 | – | -10.44% |
| Cc1cc(C)n(CC2CCCN2CCCS(C)(=O)=O)n1 (centres undefined) | – | 55.61% |
| Cn1cc(NC(=O)CCc2ccccn2)cn1 | -11.54% | – |
| Nc1ccnn1-c1ccccn1 | -4.085% | – |
| CC1CCN(CCNC(=O)Nc2ncnn2C)CC1 | 93.89% | – |
| CCCn1ccc(NC(=O)NC(C)C)n1 | -36% | – |
| CO[C@H]1[C@@H]2CC[C@H]1CN(c1nc(C)nc3sccc13)C2 | – | 8.834% |
| Cn1cc(CN2C[C@@H]3COC[C@@H](C(=O)N4CCCCO4)[C@@H]3C2)cn1.O=C(O)C(F)(F)F.O=C(O)C(F)(F)F | – | 0.4992% |
| Cc1noc(C)c1S(=O)(=O)N1CC[S+]([O-])C(C)(C)C1 (centres undefined) | -20.3% | – |
| CCN(CC)S(=O)(=O)c1cc2c3c(c1)c(C)cc(=O)n3CC2 | – | -2.001% |

| Structure (SMILES) | Percent Effect (50 µM) | Percent Effect (10 µM) |
| --- | --- | --- |
| O=C(Nc1cccc(F)c1)C1CCCN1 (centres undefined) | 7.876% | – |
| CCC(=O)N1CCN(c2nc(C)nc3c(C)nn(C)c23)CC1 | – | 56.36% |
| Cc1nn(C)cc1C(=O)N1CCOC2(CCCC2)C1 | 5.531% | – |
| Cc1nc(C2(O)CCCNCC2)sc1CCOc1ccc(F)c(F)c1.Cl (centres undefined) | – | 36.46% |
| O=C(Cc1ccccc1)NCc1ccncc1 | 2.374% | – |
| CCC(=O)N1CCN(c2ncnc3c(C)nn(C)c23)CC1 | – | 7.071% |
| COc1cccc(CNCc2ccccn2)c1 | 10.94% | – |
| Cn1nc(C(=O)NC2CCCC2)cc1NC(=O)C1CC1 | – | -6.404% |
| CCn1c(Nc2ccccc2OC)nc2c(C)nn(C)c2c1=O | – | -60.37% |
| CC(NS(C)(=O)=O)C(=O)NCCCc1ccncc1 (centres undefined) | 0.4518% | – |
| C[C@@H]1CN(C(=O)c2csc(CN(C)C)n2)C[C@]1(C)O | 11.61% | – |
| NC(=O)OCCNC(=O)c1occc1Br | 5.554% | – |
| O=S(=O)(NCC1(O)CCOc2ccccc21)c1ccc(Cl)s1 (centres undefined) | – | 4.661% |
| C[C@@H]1CN(C2CCN(c3ccccc3F)CC2)CC[C@]1(C)O | – | 72.85% |
| CNC(=O)CN(C)C(=O)Cc1c[nH]c2ccccc12 | 2.87% | – |
| CCCC(=O)N1CCC(O)(Cn2c(CC)nc3ccccc3c2=O)CC1.Cl | – | -0.06406% |
| CCn1nc(C)c2nnn(CC(=O)Nc3cccc(F)c3)c(=O)c21 | – | -2.626% |
| Cc1nn(C)c2c(=O)n(C(C)C)c(NCC3CCCO3)nc12 (centres undefined) | – | 6.206% |
| CCS(=O)(=O)N(CCc1cccs1)CC(=O)NC | 65.25% | – |
| COCC(=O)N1C[C@@H](OCc2ccncc2)[C@@H]2OCCC[C@@H]21.O=C(O)C(F)(F)F | – | 64.14% |
| Cn1ncc(C(=O)N2CCN(CCS(C)(=O)=O)CC2)c1Cl | – | 67.81% |
| O=C1CCCCN1c1ccc(S(=O)(=O)NC2CC2)cc1 | 98.35% | – |
| CC(=O)Nc1ccccc1CN | -1.882% | – |
| CN1CCCN(C(=O)c2ccc(C#N)cc2)CC1 | -7.834% | – |

| Structure (SMILES) | Percent Effect (50 µM) | Percent Effect (10 µM) |
| --- | --- | --- |
| Fc1ccc(CN2CCn3cc(Cn4cccn4)nc3C2)cc1.O=C(O)C(F)(F)F | – | 6.807% |
| CCn1ccnc1CN(C)CCC(=O)NC(C)C | 14.34% | – |
| CN(CCC#N)CC1CCN(CCO)CC1 | -6.076% | – |
| Cc1cc(NC(=O)NCCN2CCC(C)CC2)n(C)n1 | -15.44% | – |
| COCCC1CN(C(=O)c2ccc(C)c(F)c2)CCO1 (centres undefined) | -2.005% | – |
| CC(O)CN1CCN(Cc2cccc(C(=O)N3CCCCC3)c2)CC1 (centres undefined) | – | 67.87% |
| O=S(=O)(NC1CCCC1)C1CCOCC1 | 42.45% | – |
| Cc1nn(C)c2c(=O)n(CC(=O)Nc3cc(Cl)cc(Cl)c3)nnc12 | – | -3.347% |
| OCCNc1nccc(-c2c[nH]nc2-c2ccco2)n1 | – | 54.25% |
| C=C/C=c1\c(=C/C)oc2c(NCc3ccccc3)nc(CC)nc12 | – | 39.81% |
| Cc1c(C(=O)NC(C)C)nnn1Cc1ccccc1 | 17.24% | – |
| CC(=O)Nc1ncc(S(=O)(=O)Nc2ccccc2)s1 | – | 62.69% |
| Cn1cc(NC(=O)CSc2nccn2C)cn1 | 23.13% | – |
| CCc1nccn1CCCNC(=O)Cc1nonc1C | 3.782% | – |
| CC(=O)Nc1ncc(S(=O)(=O)Nc2ccccc2F)s1 | – | 61.48% |
| CC1CCC(N(C)C(=O)Cn2cccn2)CC1 (centres undefined) | -1.84% | – |
| COc1ccc(CNCCn2cccn2)cc1OC | -8.387% | – |
| CNCC1CCN(C(=O)Nc2ccccc2)CC1 | -5.234% | – |
| CNC(=O)[C@@H]1CSCN1c1ccc(C(F)(F)F)cn1 | 98.68% | – |
| Cc1ccc(C)c(NC(=O)CN2CCC(O)CC2)c1 | -4.783% | – |
| CC(C)(C)OC(=O)NCCC(=O)NCC(O)c1cccc(F)c1 (centres undefined) | – | -9.599% |
| COCC(C)NC(=O)CCn1cnc2sccc2c1=O (centres undefined) | -6.543% | – |
| CCn1c(SCC(N)=O)nnc1-c1cccnc1 | -5.033% | – |
